# Reference: PubChem BioAssay AID2515 (National Center for Advancing Translational Sciences (NCATS), 2010)
# Records with an inconclusive call do not appear. Activity calls are given as the source filed them. Calls come from the whole dose curve; as a rule, active = well fitted inhibition curve with a large enough effect; inconclusive = small, poorly fitted or top-dose-only effect; inactive = flat fitted curve, though single readings scatter.
# Biological target: Luciferin 4-monooxygenase (Photinus pyralis) (UniProt P08659)
# Test: Counterscreen Assay for Enhancers of SMN2 Splice Variant Expression: Interaction with Luciferase Reporter for Probe SAR
# Settings: purified firefly luciferase, luminescence inhibition; series mostly up to 51 µM; activity, negative = inhibition: at the top concentration
# Description: NIH Chemical Genomics Center [NCGC] NIH Molecular Libraries Probe Production centers Network [MLPCN] MLPCN Grant: R03 MH084179-01 Assay Submitter (PI): Elliot Androphy NCGC Assay Overview: Spinal muscular atrophy (SMA) is caused by insufficient levels of the survival motor neuron protein SMN. The SMN locus on chromosome 5q13 contains two inverted copies of SMN called SMN1 and SMN2 which are 99% identical at the amino acid level. SMN1 is a fully functional protein and SMN2 skips exon 7 90% of the time. Skipping of exon 7 produces non-functional protein product. 10% of the SMN2 protein includes exon 7 and is fully functional. In the SMA disease state, mutations in the SMN1 locus are the cause of the disease state. Because only 10% of SMN2 is of the fully functional form, it is not sufficient to overcome the deficiency produced by the loss of the SMN1 product. A therapy that either increases the amount of SMN2 product made increases the inclusion of exon 7 has been proposed for the treatment of SMA. We have designed an assay to identify small molecules that can increase the amount of functional SMN2 product by appending a luciferase reporter gene after the native SMN2 gene, such that inclusion of exon 7 in the expressed product places the luciferase sequence in frame, thus generating functional luciferase enzyme. One potential source of false positives in the primary screening assay is stabilization of the reporter luciferase via direct binding. This assay attempts to identify such compounds by screening directly for luciferase activity in the absence of the cellular system.
# NCGC Assay Protocol Summary: The primary screen utilizes a luciferase reporter gene assay, combining the promoter and splicing based cassettes in tandem with the major portion of the native SMN1 cDNA, and then transfected into HEK293 cells. Compounds that modulate luciferase signal presumably modulate expression of […]. In this assay, we utilize purified firefly luciferase in lieu of a cellular reporter to identify compounds interacting directly with luciferase in the primary screen. Sequence, Parameter, Value, Description (1) Reagent, 2.5 uL, Enzyme in buffer (note A) (2) Compound, 23 nL, From stock solutions (3) Time, 5 minutes, Room temp (4) Reagent#2.5 ul, Luciferase detection reagent (note B) (5) Detector, 1 sec integrate, Luminescent read on Viewlux (note C) Sigma enzyme (1 mg) considered to be MW 61,000 diluted in 357 ul assay buffer to 50 uM stock. A - Enzyme and buffer consists of 50 mM Tris-acetate pH 7.6, 10 mM Mg acetate 0.05% BSA, 0.01% Tween and 5 nM firefly luciferase B - Detection reagent = britelite plus diluted 1:10 in PBS C - Viewlux settings were 1 second integration medium sensitivity Keywords: Spinal muscular atrophy, SMA, SMN2, high throughput screening, MLSMR, MLPCN, NIH Roadmap, qHTS and NCGC
# Luciferin 4-monooxygenase (Photinus pyralis), sequence (P08659 whole entry, looked up, canonical isoform): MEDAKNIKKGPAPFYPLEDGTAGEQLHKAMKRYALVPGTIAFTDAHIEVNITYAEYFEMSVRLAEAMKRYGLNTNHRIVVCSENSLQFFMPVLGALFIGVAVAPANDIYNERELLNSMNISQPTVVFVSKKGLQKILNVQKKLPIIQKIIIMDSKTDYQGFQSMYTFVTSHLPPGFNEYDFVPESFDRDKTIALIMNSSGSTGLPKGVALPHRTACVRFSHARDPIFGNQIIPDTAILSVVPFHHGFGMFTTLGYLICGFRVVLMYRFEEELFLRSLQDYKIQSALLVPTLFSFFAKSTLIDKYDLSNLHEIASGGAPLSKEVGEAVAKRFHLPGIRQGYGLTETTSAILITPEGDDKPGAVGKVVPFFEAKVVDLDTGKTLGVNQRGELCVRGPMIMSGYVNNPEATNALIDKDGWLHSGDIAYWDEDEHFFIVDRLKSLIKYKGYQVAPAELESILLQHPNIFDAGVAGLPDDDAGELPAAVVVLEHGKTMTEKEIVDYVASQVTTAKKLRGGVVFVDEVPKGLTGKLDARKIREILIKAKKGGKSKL
Structure (SMILES),"activity, negative = inhibition",Potency
NC(=O)C1CCN(c2nc(-c3cccnc3)cs2)CC1,-12.3% (inactive),–
CS(=O)(=O)c1ccccc1-c1csc(N2CCC(C(N)=O)CC2)n1,-16.9% (inactive),–
NC(=O)C1CCN(c2nc(-c3ccccc3C(F)(F)F)cs2)CC1,-15.8% (inactive),–
CN(C)c1ccccc1-c1csc(N2CCC(C(N)=O)CC2)n1,-14% (inactive),–
NC(=O)C1CCN(c2nc(-c3cccc(N)c3)cs2)CC1,-24.6% (inactive),–
Cc1noc(C)c1-c1csc(N2CCC(C(N)=O)CC2)n1,-12.3% (inactive),–
NC(=O)C1CCN(c2nc(-c3ccccc3N)cs2)CC1,-14% (inactive),–
CS(=O)(=O)c1cccc(-c2csc(N3CCC(C(N)=O)CC3)n2)c1,-14% (inactive),–
Cn1ccc2cc(-c3csc(N4CCC(C(N)=O)CC4)n3)ccc21,–,10.1 µM (active)
Cc1ccc(-c2csc(N3CCC(C(N)=O)CC3)n2)cc1,–,12.7 µM (active)
CN(C)c1cccc(-c2csc(N3CCC(C(N)=O)CC3)n2)c1,–,12.7 µM (active)
NC(=O)C1CCN(c2nc(-c3ccc4c(c3)OCCO4)cs2)CC1,–,4.5 µM (active)
NC(=O)C1CCN(c2nc(-c3ccc(Br)cc3)cs2)CC1,–,40.1 µM (active)
NC(=O)C1CCN(c2nc(-c3ccccc3F)cs2)CC1,–,35.7 µM (active)
NC(=O)C1CCN(c2nc(-c3cc4ccccc4o3)cs2)CC1,–,31.8 µM (active)
CN(C)C(=O)c1cccc(-c2csc(N3CCC(C(N)=O)CC3)n2)c1,-19.3% (inactive),–
NC(=O)C1CCN(c2nc(-c3ccc(F)cc3)cs2)CC1,–,28.4 µM (active)
NC(=O)C1CCN(c2nc(-c3ccc4ccccc4c3)cs2)CC1,–,31.8 µM (active)
